Experimental data published in PubChem BioAssay (NCI).
The panel holds about 83,000 compounds, 20% with a hit somewhere; the sample as a whole holds those more often.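 The endpoint reported here, percent growth, reads 100 for growth as untreated, 0 for no net growth and -100 for all cells dead.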 A number with no mark means an inactive call. Activity calls are given as the source filed them. The calls were made as follows: active = growth percent below 10; inactive = the rest.

Legend:
Test in all cases: NCI-60 one-dose screen, 48 h (100 = growth as untreated, 0 = no growth, -100 = all killed)
Conditions in all cases: 10 µM unless noted
NCI-H23 lung = system: NCI-H23 lung
NCI-H226 lung = system: NCI-H226 lung
NCI-H322M lung = system: NCI-H322M lung
HOP-62 NSCLC = system: HOP-62 NSCLC
NCI-H460 lung = system: NCI-H460 lung
HOP-92 NSCLC = system: HOP-92 NSCLC
NCI-H522 lung = system: NCI-H522 lung
A549/ATCC NSCLC = system: A549/ATCC NSCLC
786-0 renal = system: 786-0 renal
COLO 205 colon = system: COLO 205 colon
DU-145 prostate = system: DU-145 prostate
K-562 leukemia = system: K-562 leukemia
MALME-3M melanoma = system: MALME-3M melanoma
MDA-MB-231 breast = system: MDA-MB-231 breast
RXF 393 renal = system: RXF 393 renal
SF-268 CNS = system: SF-268 CNS
SF-295 CNS = system: SF-295 CNS
SF-539 CNS = system: SF-539 CNS
UACC-257 melanoma = system: UACC-257 melanoma
M14 melanoma = system: M14 melanoma

Row | SMILES | growth (NCI-H23 lung) [%] | growth (NCI-H226 lung) [%] | growth (NCI-H322M lung) [%] | growth (HOP-62 NSCLC) [%] | growth (NCI-H460 lung) [%] | growth (HOP-92 NSCLC) | growth (NCI-H522 lung) | growth (A549/ATCC NSCLC) [%] | growth (786-0 renal) [%] | growth (COLO 205 colon) [%] | growth (DU-145 prostate) [%] | growth (K-562 leukemia) [%] | growth (MALME-3M melanoma) [%] | growth (MDA-MB-231 breast) [%] | growth (RXF 393 renal) [%] | growth (SF-268 CNS) [%] | growth (SF-295 CNS) [%] | growth (SF-539 CNS) [%] | growth (UACC-257 melanoma) [%] | growth (M14 melanoma) [%]
1 | O=C(NCCNc1nccc(Nc2ccc(S(=O)(=O)Nc3ccccn3)cc2)n1)c1cccc([N+](=O)[O-])c1 | 97.4 | 98.7 | 106 | 99.2 | 104 | 102% | 82% | 94.8 | 98 | 110 | 109 | 92.9 | 108 | 118 | 108 | 104 | 103 | 102 | 95.3 | 101
2 | O=C1NC(=C(Cl)Cl)/C(=N\S(=O)(=O)NCc2ccccc2)N1 | 104 | 99.2 | 99.3 | 102 | 110 | 107% | 81.4% | 94.1 | 100 | 121 | 105 | 81.4 | 104 | 115 | 113 | 102 | 114 | 93.7 | 85.6 | 94.3
3 | COc1ccc(C2=Nc3c(N)nc(N)nc3NC(c3cccc(Nc4ccnc5cc(C(F)(F)F)ccc45)c3)C2)cc1 (stereo not given) | 85.8 | 97.2 | 99.6 | 67.8 | 59.3 | 57.3% | 44.9% | 63.1 | 73 | 57.7 | 75.5 | 13.2 | 78.3 | 70.8 | 54 | 69.7 | 78.9 | 87.1 | 87.8 | 67.2
4 | C=CCn1c(SCC(=O)Nc2ccc(C(=O)/C=C/c3ccc(Cl)cc3)cc2)nnc1-c1ccc(Br)cc1 | 83.7 | 80.7 | 91.8 | 104 | 83.1 | 87.2% | 60.3% | 65.4 | 89 | 118 | 75.3 | 61 | 97.6 | 81.2 | 74.8 | 73.6 | 96.8 | 90.3 | 92.3 | 89.7
5 | N#Cc1ccc(O)c(C2=NCC(c3ccccc3)O2)c1 (stereo not given) | 44.6 | 68 | 55.9 | 29.7 | 19.9 | 60.6% | -12.8% (active) | 32 | 33.2 | 36 | 53.7 | 23.4 | 56.6 | 46.4 | 73.1 | 47.2 | 36.4 | 61.2 | 35.4 | 41.8
6 | O=S(=O)(NCCNc1nccc(-c2c(-c3ccc(F)c(O)c3)nc3sccn23)n1)c1ccc(O)cc1 | 54.6 | 37.4 | 70.8 | 78.7 | 40 | 47.7% | 25.4% | 35.3 | 49.6 | 34.7 | 43.8 | 28.9 | 31 | 45.6 | 25.8 | 37 | 60.2 | 81.2 | 58.9 | 27.2
7 | CCCOC(=O)Nc1nc2ccc(SCC(C)C)cc2s1 | 46.4 | 52.4 | 44.1 | 40.7 | 29.1 | 48.4% | 24.1% | 34.3 | 40.4 | 11.6 | 57.8 | 20.8 | 38.7 | 62.7 | 28.2 | 52.7 | 32.4 | 26.9 | 58.7 | 34
8 | Cc1ccc(NC(=O)c2sc3nc(C)c(Br)c(C)c3c2N)cc1 | 73.8 | 47.7 | 51.2 | 34.9 | 54.4 | -5.03% (active) | 71.9% | 67.7 | 30.5 | 84.9 | 66.6 | 95.5 | 53.8 | 55.3 | 43.3 | 49 | 60 | 65.1 | 90.3 | 79
